Screens: PubChem, several laboratories
LMP1 NFkB inh = EBV LMP1-driven NF-kappaB luciferase reporter inhibitors, primary screen, cell-based, luminescence, single point; 0.69% of 350,000 active; inhibition, % at 12.5 µM; LMP1-induced NF-kappaB luciferase reporter cells; AID 504558, 2011; in the data active = inhibition above about 41%; inconclusive = no clear call, values can overlap the other calls;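 also: 0% = neutral control wells and 100% = reference inhibitor control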
HSF1 activator = HSF-1 activators, primary screen, NIH3T3-HGL cells, MG132 stress, luminescence, single point; NIH3T3-HGL HSF-1 luciferase reporter, 8 h; 100% = twice DMSO control signal; activation, % at 9 µM; 1.7% of 300,000 active;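 active = mean replicate activation of at least 50% with a set share of replicates each reaching 50%; inconclusive = only one of those two conditions met; inactive = mean below 50% and too few replicates reaching it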;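 also: 0% = median of the neutral control wells and 100% = twice that signal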
TWEAK Fn14 block = inhibitors of TWEAK-Fn14 signaling, primary screen, luciferase reporter cells, uHTS | TWEAK-stimulated Fn14 reporter cells, luciferase luminescence, 8 h | inhibition, % at 10 µM | 2% of 360,000 active; in the data active = inhibition above about 50%
TROY NFkB inh = inhibitors of TROY-driven NF-kB signaling, primary screen, Q293 LMP1-TROYcd cells, NF-kB luciferase, uHTS | Q293 LMP1-TROYcd NF-kB luciferase reporter, 4 h | inhibition, % at 10 µM | 0.98% of 360,000 active;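 active = compounds whose plate-normalised and pattern-corrected inhibition of the luciferase reporter signal at the single screening dose is 50% or more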
HSF1 inhib = HSF1 inhibitors in luciferase reporter cells, primary screen, cell-based, NIH3T3, luminescence | NIH3T3-HGL HSE-luciferase, MG132-induced, luminescence 8 h; hits give low values | activity change, negative = inhibition, % at 7.5 µM (by protocol) | 0.77% of 300,000 active | AID 2098, 2009;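 active = more than half of replicate wells show activity change below -50%, luminescence cut by over half; inconclusive = some wells, but at most half, below -50%; inactive = no replicate well below -50%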;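 also: luciferase reports HSF-1 transcriptional activity via heat shock element; 0% = median of DMSO wells and -100% = zero luminescence signal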
LGR2 antag = inhibitors of bursicon-induced LGR2 CRE-luciferase signal, primary screen, cell-based, HEK293, CRE-luciferase reporter, bursicon stimulation | Drosophila bursicon receptor LGR2 (rickets) | AID 720647, 2013 | bursicon-stimulated, 4 h | 0.35% of 380,000 active | inhibition, % at 9.99 µM;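 active = drop in luminescence signal, shown as inhibition above about 50% in the replicate tests, limit read from the data, passing the limit was not always enough; inconclusive = probably only some replicates passing the limit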;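 also: agonist challenge used bursicon conditioned medium at about half maximal strength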
Active calls of the source: *. In the library only some 3.6% were active in any assay of this set; here they are far more common.

For Cc1cc(C)c(O)c(-c2cc(C(=O)Nc3ccc(S(=O)(=O)N4CCOCC4)cc3)[nH]n2)c1 the results were LMP1 NFkB inh 7, HSF1 activator 1, TWEAK Fn14 block 63*, TROY NFkB inh 70* and HSF1 inhib -4.
Screening Nc1cc(N)nc(SCCOc2ccccc2F)n1 returned LMP1 NFkB inh 0, HSF1 activator 66*, TWEAK Fn14 block -30, TROY NFkB inh -45 and HSF1 inhib 43.
N#Cc1ccc(Nc2nc(NCc3ccccc3)nc3ccsc23)cc1 was read as TWEAK Fn14 block 8, TROY NFkB inh -13 and LGR2 antag -35.
For C[C@H]1CN([C@@H](C)CO)C(=O)c2cc(NC(=O)Nc3ccc(C(F)(F)F)cc3)ccc2O[C@@H]1CN(C)Cc1ccccc1 the results were LGR2 antag 1.
CC1c2ccsc2CCN1C(=O)NC(=O)c1ccc(Cl)cc1 (stereo unspecified) was read as LMP1 NFkB inh 3, HSF1 activator 71*, TWEAK Fn14 block -2, TROY NFkB inh -22, HSF1 inhib 21 and LGR2 antag 22.
CC(=O)C(=Cc1ccc(-c2ccccc2)cc1)C(=O)c1ccccc1 was read as TWEAK Fn14 block 55*, TROY NFkB inh 11 and LGR2 antag 8.
For O=S(=O)(Nc1cccc2ncccc12)c1cccs1 the results were LMP1 NFkB inh 24, HSF1 activator 7, TWEAK Fn14 block 107*, TROY NFkB inh 65* and HSF1 inhib 21.
Screening CCCC#Cc1ccc2c(c1)O[C@@H](CN(C)C(=O)Nc1ccccc1F)[C@H](C)CN([C@@H](C)CO)S2(=O)=O returned LGR2 antag 8.
Screening Cc1noc(C)c1S(=O)(=O)N(C)C[C@H]1Oc2ccc(NC(=O)Nc3ccc4c(c3)OCO4)cc2CC(=O)N([C@@H](C)CO)C[C@@H]1C returned LGR2 antag -8.
Screening CCCCn1c(NC(=O)c2ccc(F)cc2)c(C#N)c2nc3ccccc3nc21 returned HSF1 activator 4 and HSF1 inhib 3.
`COc1ccc(N=Nc2cc(C)ccc2O)cc1` gave LMP1 NFkB inh -19, HSF1 activator 59*, TWEAK Fn14 block 23, TROY NFkB inh -18, HSF1 inhib 74 and LGR2 antag 22.
`CN1C(=O)c2cc(NS(=O)(=O)c3ccc(F)cc3)ccc2OC[C@H]2O[C@@H](CC(=O)NCC(F)(F)F)CC[C@H]21` gave LGR2 antag -17.
CN(C(=O)CN1C(=O)S/C(=C\c2ccccc2)C1=O)C1CCS(=O)(=O)C1 (stereo unspecified) was read as LMP1 NFkB inh -4, HSF1 activator -89, TWEAK Fn14 block -10, TROY NFkB inh -10, HSF1 inhib -86* and LGR2 antag -2.
O=C(c1ccncc1)N1C[C@H]2[C@@H](c3ccccc31)[C@@H](CO)N2C(=O)Nc1ccc(F)cc1 was read as LGR2 antag -9.
CC(=O)Nc1ccc(CN2C(=O)C(Cc3ccccc3)ON=C2c2cccc(F)c2)cc1 (stereo unspecified) was read as TWEAK Fn14 block -22, TROY NFkB inh 83* and LGR2 antag -19.
`C=CCn1c(O)c(N=NC(=S)Nc2ccccc2C)c2cc(S(=O)(=O)N3CCOCC3)ccc21` gave LMP1 NFkB inh 43*, HSF1 activator 15, TWEAK Fn14 block 2, TROY NFkB inh -10, HSF1 inhib -2 and LGR2 antag 14.
Screening O=C(Nc1nnc(/C=C/c2ccccc2)s1)c1ccco1 returned LMP1 NFkB inh -18, HSF1 activator 17, TWEAK Fn14 block -12, TROY NFkB inh -40, HSF1 inhib 9 and LGR2 antag -46.
`C(#Cc1ccccc1)CN1CCN(c2ccccn2)CC1` gave LMP1 NFkB inh 3, HSF1 activator -79, TWEAK Fn14 block -8, TROY NFkB inh -18, HSF1 inhib -72* and LGR2 antag 9.
Screening OC[C@@H](O)[C@@H](O)[C@H](O)[C@@H](O)CO returned LMP1 NFkB inh -1, HSF1 activator -2, TWEAK Fn14 block -12, TROY NFkB inh 14 and HSF1 inhib -2.
Screening CC(C)NC(=O)N1[C@H](CO)[C@@H](c2ccccc2)[C@@H]1CNC(=O)CN(C)C returned LGR2 antag 13.
For C[C@@H]1CN([C@@H](C)CO)C(=O)c2c(c3ccccc3n2C)-c2ccccc2CO[C@@H]1CN(C)CC1CC1 the results were LGR2 antag -6.
Screening CC(=C/c1ccccc1)/C=N/Nc1nc(N2CCCCC2)nc(N2CCCCC2)n1 returned LMP1 NFkB inh -4, HSF1 activator -8, TWEAK Fn14 block -9, TROY NFkB inh -5, HSF1 inhib -3 and LGR2 antag 9.
For O=C(/C=C\c1ccccc1OC(=O)c1ccccc1F)c1cc2ccccc2o1 the results were LMP1 NFkB inh 8, HSF1 activator 166*, TWEAK Fn14 block 12, TROY NFkB inh -41, HSF1 inhib 124 and LGR2 antag -50.
Cn1c(=O)c2nc(NCc3ccccc3)cnc2n(C)c1=O was read as LMP1 NFkB inh -1, HSF1 activator -2, TWEAK Fn14 block -27, TROY NFkB inh -19, HSF1 inhib 2 and LGR2 antag 5.
`Cc1cc2nc(-c3ccc(SCC(=O)NC(C)C)nc3)[nH]c2cc1C` gave HSF1 activator 40 and HSF1 inhib 26.
`O=C(C[C@H]1C[C@H]2c3cc(NC(=O)Nc4ccccc4)ccc3O[C@H]2[C@@H](CO)O1)NC1CCCC1` gave LGR2 antag -9.
Screening O=C(CSc1nnnn1-c1ccccc1)Nc1ccccc1 returned LMP1 NFkB inh 4, HSF1 activator 2, TWEAK Fn14 block -22, TROY NFkB inh 5, HSF1 inhib -1 and LGR2 antag -20.
`COc1ccc(/C=C2\CCC/C(=C\c3ccc(OC)c(OC)c3OC)C2=O)c(OC)c1OC` gave HSF1 activator 53*, TWEAK Fn14 block 7, TROY NFkB inh 21, HSF1 inhib 38 and LGR2 antag 17.
For CN(C)S(=O)(=O)c1cccc(-c2cn3ccccc3n2)c1 the results were LMP1 NFkB inh 2, HSF1 activator 7, TWEAK Fn14 block -1, TROY NFkB inh -35 and HSF1 inhib 6.
